# An excerpt weighted towards active compounds, which were near 1.4% of everything screened.
# PV pol inh = poliovirus RNA polymerase inhibition. 150,000 compounds, 0.66% hits. % elongation, % (compound at 16.7 µg/mL). AID 588519. poliovirus polymerase elongation, fluorescence polarization; hits give low values; in the data active = % elongation below about 90%
# Mtb MbtI inh = inhibitors of Mycobacterium tuberculosis siderophore enzyme MbtI | purified MbtI enzyme, fluorescence intensity read-out | P9WFX0 | 100,000 compounds, 0.89% hits | AID 493033 | inhibition, % (concentration not given with the values); in the data active = inhibition mostly above about 56%, no sharp cut-off; inactive = mostly below about 77%
# MenB inh = Mtb MenB enzyme inhibition | P9WNP5 | MenB enzyme assay, absorbance read-out | inhibition, % (no concentration beside the values) | 100,000 compounds, 0.43% hits; in the data active = inhibition above about 21%, passing the limit was not always enough
# Target sequence (P9WNP5 whole entry, looked up): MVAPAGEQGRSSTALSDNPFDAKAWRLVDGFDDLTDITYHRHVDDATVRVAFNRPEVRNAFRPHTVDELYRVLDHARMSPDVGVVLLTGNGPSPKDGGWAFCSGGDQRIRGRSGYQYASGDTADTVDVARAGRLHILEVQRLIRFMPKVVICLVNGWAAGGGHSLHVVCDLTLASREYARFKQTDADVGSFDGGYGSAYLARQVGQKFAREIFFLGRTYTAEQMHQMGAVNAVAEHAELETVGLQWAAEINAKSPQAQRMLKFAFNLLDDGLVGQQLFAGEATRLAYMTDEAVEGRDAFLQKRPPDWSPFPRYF
# AID504770 = growth inhibitors of E. coli YBA685 in a screen for V. cholerae RctB (chromosome II replication) inhibitors; 130,000 compounds, 0.27% hits; AID 504770; E. coli YBA685 rctB-dependent plasmid, OD600 growth, 3 h; hits give low values; z-score (no concentration beside the values); in the data active = z-score below about -2, passing the limit was not always enough
# The depositor's hits bear a star; / = no result shown.
SMILES,PV pol inh,Mtb MbtI inh,MenB inh,AID504770
NC(=O)COC(=O)c1n[nH]c2ccccc12,103.0,102.5,-3.5,-3.5*
Cc1ccc(C(=O)Nc2cc(C)cc(C)c2)cc1,106.0,-3.0,-26.1,1.05
CC(C)CN(CC(C)C)c1nnc(N)s1,/,-12.3,/,-0.65
CN(C)CCNCc1ccc(-c2ccccc2)o1,102.0,12.8,61.2*,-0.5
COc1ccccc1CNC(=O)CSc1ncc2c(n1)-c1cc(Cl)ccc1N(Cc1ccccc1)S2(=O)=O,-5.0*,/,/,/
COc1cccc(-c2csc(-c3c(N)c(C(=O)c4ccc5c(c4)OCO5)n4ccccc34)n2)c1,76.0*,/,/,/
Cc1cccc(C)c1Nc1nn2c(=O)c3ccccc3nc2s1,88.0*,50.8,-33.4,-0.8
O=C(NC1CCCC1)C(F)(F)C(F)(F)C(=O)NC1CCCC1,102.0,-6.8,1.3,1.35
CCC(Sc1nc2c(c(=O)[nH]1)CCC2)C(=O)Nc1cccc(OC)c1 (stereo not drawn),102.0,95.8*,5.3,-1.05
Cc1cccc(O)c1O,102.0,85.8*,-13.9,0
Cc1[nH]n(-c2ccccc2)c(=O)c1N=O,102.0,17.6,-49.0,-0.6
C=CCn1c(SCC(=O)N(CC(C)C)CC(C)C)nc2scc(-c3ccco3)c2c1=O,102.0,15.2,6.9,1.1
O=C(Nc1ccccc1C(=O)O)c1ccccc1,/,55.5*,/,-0.1
COc1cccc(NC(=O)CC2SC(N)=NC2=O)c1 (stereo not drawn),/,/,/,1.35
CCCNc1ncccc1C(N)=O,101.0,88.7,34.8*,1.2
Cc1nc(CSc2nnc(Cc3cccc4ccccc34)n2N)cs1,100.0,56.8*,-28.3,-3.75
C=CCN(C)C1CC(=O)N(c2ccc(C)c(Cl)c2)C1=O (stereo not drawn),99.0,94.5*,9.9,-0.1
COc1cc(Cl)c(NS(=O)(=O)c2ccc(-c3cnc(C4CC4)o3)cc2)c(OC)c1,87.0*,/,/,/
S=c1[nH]nc(Cc2cccc3ccccc23)n1/N=C/c1ccco1,99.0,64.8*,-36.7,0.75
COc1cc(C(=O)n2nc(C)c(Sc3ccc(Cl)cc3)c2C)cc(OC)c1OC,103.0,/,/,/
c1ccc(-c2csc(NC3CCCCC3)n2)cc1,84.0*,79.3,-49.6,-0.45
Cc1cc(C)n(C(=O)c2cccs2)n1,103.0,0.8,4.6,0.4
OCn1c(=S)sc2ccccc21,102.0,93.2*,/,-0.4
CCN(CCO)c1nc(NC2CCCCC2)c2cnn(C)c2n1,105.0,-22.2,-19.3,-2.1*
Cn1c(=O)c2c(-c3ccc(Br)cc3)n(Cc3ccco3)cc2n(C)c1=O,101.0,6.2,-10.0,0.8
SMILES,PV pol inh,Mtb MbtI inh,MenB inh,AID504770
CCN(CC1COc2ccccc2O1)C(=O)c1ccc2c(c1)SC1=NS(=O)(=O)CCN12 (stereo not drawn),84.0*,7.0,-32.8,1.25
Cc1ccc2occ(CC(=O)N(Cc3ccccc3Cl)C3CCS(=O)(=O)C3)c2c1 (stereo not drawn),-14.0*,/,/,/
CC(C(=O)N1CCCC1)N1CCN(c2ccc(F)cc2)CC1 (stereo not drawn),98.0,-4.3,40.5*,-0.05
CCCOc1ccc(S(=O)(=O)n2cc(Br)c(=O)[nH]c2=O)cc1,/,81.7*,/,0.2
CN(C)Cc1nc2ccccc2c(=O)n1CC#N,113.0,4.9,9.0,1.25
N#CSc1c(Cl)nc2sccn12,85.0*,64.8*,/,-4.35*
O=C(Cc1ccccc1)Nc1sc2c(c1C(=O)Nc1ccccc1Cl)CCCC2,85.0*,/,/,/
COC(=O)c1cc2cccc(OC)c2oc1=O,101.0,9.6,15.3,-0.65
Oc1ccccc1-c1nc2sccn2c1Nc1ccccc1,/,/,/,1.25
CCn1cc(C(=O)N2CCN(c3ccccc3)CC2)c(=O)c2cc(S(=O)(=O)N(C)C3CCCCC3)ccc21,68.0*,/,/,/
COc1ccc(NC(=O)N(CCN(C)C)Cc2cc3cc(OC)ccc3[nH]c2=O)cc1,103.0,79.7,34.3*,0.05
NC(=S)N1N=CCC1(O)C(F)(F)F (stereo not drawn),106.0,12.1,-25.6,0.15
O=C(NCCn1cccc1)c1cccc2ccccc12,102.0,52.8*,6.3,-1.05
Cc1cc2c(NC(=O)COCC(=O)O)cccc2nn1,65.0*,1.9,7.6,0.1
CCOC(=O)c1c(Nc2ccc(OC)c(Cl)c2)n[nH]c1C,98.0,87.8*,-56.4,3
COc1ccc(/C=N/NC(=S)Nc2c(C)n(C)n(-c3ccccc3)c2=O)cc1OC,100.0,27.1,-12.4,0.65
CN1CCCN(Cn2nc3ccccn3c2=S)CC1,15.0*,47.8,-8.1,0.95
CCOC(=O)c1ccc(N=C=S)cc1,95.0,8.9,7.7,-2.15*
O=c1c[n+]([O-])c2ccccc2n1OCc1ccccn1,103.0,-8.1,-49.4,2
CCOC(=O)c1sc(NC(=NC)c2ccco2)cc1C,105.0,7.3,-31.6,-0.55
CCc1ccc(CN2CCC(N3CCCCC3)CC2)cc1,95.0,/,-14.6,2
COc1cc2cc3c4c(cc(OC)c(OC)c4c2cc1OC)CCN3C,18.0*,/,0.7,0
CCOC(=O)C1CCN(C(=S)c2ccccc2)CC1,103.0,59.0*,-9.3,-0.65
